PubChem BioAssay AID1508600 (Functional Genomics Laboratory (NCATS/FGL), 2020)
Hit rate of the full screen: of about 53,000 sequences, about 3,700 (7%) were called active. The entries come from a sample that favours actives as a whole. A number with no mark means an inactive call.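 How the source made its calls: active means gene knockdowns whose robust z-score for IL-1 alpha signal is at least 2 or at most -2, so actives lie on both sides; inactive means the rest.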

Experiment: Components of the Cytosolic LPS Sensing Pathway: Gene Identification via Genome-wide siRNA Screen;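 further: robust z of the log signal after scaling to non-targeting control siRNA wells of the plate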
Settings: RAW264.7 macrophages, IL-1a HTRF, actives lie on both sides, screened at 100 nM (by protocol), cells primed 5 h with Pam3CSK4 first
Outline: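 Cells (RAW264.7, 1×10^4 per well) were transfected with siRNA at 100 nM and cultured 48h at 37 degrees C. Pam3CSK4 was added for 5 hours; LipidA transfection followed for 24 hour. IL-1a was then measured by HTRF.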
Work on “GGACAACGUAGCCUUCGUUTT against Ncln” yielded a z-score of -0.562.
Sequence GGGACACUUUCACUUGUUCTT against Rmnd5a has a z-score of 0.159.
For GGUUUGGCAAACAUUUCAUTT against Akr1c20, the z-score was 2.02 (active).
Sequence GGAGAGUAAAUACCGACAGTT against Homer2 has a z-score of -0.133.
For GGCAGAUGAUGGUCCAUGCTT against Tfpi, the z-score was -1.63.
With GGAUUCCAUCUUUGUAUGATT against Cbr4 the z-score was 0.689.
Work on CGGAACUCUGCCACAAGUUTT against Zfp36 yielded a z-score of 1.27.
With GCUACAUACCCAAAUACAUTT against Trpc4ap the z-score was 2.1 (active).
In the case of GGUCUCCUCCAAGAUGAUGTT against Mettl3, the z-score is reported as -1.01.
For “GGAAAACAGUGGUAGCUUATT against Cnp”, the z-score was 0.187.
Sequence CCGACCUGAAGACCUUACATT against Tmem18 has a z-score of -0.501.
Sequence CCCUCAGAUCUUUCAGUCUTT against Btbd16 has a z-score of -1.01.
Work on CGUUAGUCUGUGAAUGCACTT against Emc10 yielded a z-score of -0.442.
For GGAAAUUGUUGUUUCCCGUTT against Sf3b3, the z-score was -1.45.
GGCGAAGGAGAAGAAUUAATT against Rhox5 gave a z-score of 0.352.
For GCCUUACUUCGGAGUGCUATT against Olfr606, the z-score was -4.78 (active).
Work on “GCUGAAGUAGGGUUUAUUATT against Gdap10” yielded a z-score of 0.786.
With GGAACAACUCCUGUUCCCATT against Obscn the z-score was 1.85.
In the case of CCUGUAAUGAGUAUGACAUTT against Commd10, the z-score is reported as 0.397.
Work on GGCAUUGGUGUUUCAUUAATT against Gpm6a yielded a z-score of 1.2.
Work on CCUGUUAAACAGGACUAGUTT against Tmem263 yielded a z-score of -1.51.
Sequence GGUCCUCCAGUUAAUGUCATT against Glra3 has a z-score of -0.916.
In the case of GGCGUAGGGCCAUAUCAUUTT against Olfr109, the z-score is reported as -0.117.
In the case of GGAGCUGAGCAGUGAUGAATT against Snx29, the z-score is reported as -2.08 (active).
Work on CCCAUAUGAGCUGAAAGCUTT against Il1b yielded a z-score of -0.878.
In the case of GGAUUUAGCCAAUCAAUCUTT against Cdc14b, the z-score is reported as -0.872.
GGAUCUGACAAGGUACAAGTT against Acsm5 gave a z-score of 0.145.
For GGUAAGGAAAACAAAUAUGTT against En1, the z-score was 2.13 (active).
Sequence GCUACUGGUUGGGUUGAAGTT against Tbcd has a z-score of 1.47.
Work on GGAACAAGAAGAAGAAAAATT against Slco3a1 yielded a z-score of -1.03.
GGGUUCAUAUGUUUUGGAUTT against C130050O18Rik gave a z-score of 1.38.
For GGAUCUCCAGAGCAGAAAATT against Nckap5, the z-score was -1.64.
In the case of GGGAUGUCUUCCUAUACAGTT against Cope, the z-score is reported as -2.78 (active).
GGAAGACAAUGGUGUGAAATT against Pgm3 gave a z-score of -0.74.
In the case of GCCGAGAUGGUCAUAAGCUTT against Rbbp5, the z-score is reported as 1.99.
Sequence CGUGUGAAGCAGUUAUGAUTT against Pbx3 has a z-score of 1.02.
With CGGUUUCACGAAUUCCUCCTT against Scaper the z-score was -2.16 (active).
In the case of GCAUCUACCAUGGAAAUAUTT against Clcn7, the z-score is reported as 0.053.
With CCAGAUGUUACGAAUGAAATT against Tmem209 the z-score was -1.65.
Work on GGAACUAUAUACGAUGAUGTT against Usp8 yielded a z-score of -0.316.
GGAGAGACAUCCAAAAGUATT against H60a showed a z-score of 0.658.
With GGAAAGAGCCAUCCUUUGATT against Gnmt the z-score was -0.186.
Sequence GCGAAGGAAUUUAAGGACCTT against Tmod1 has a z-score of 0.836.
In the case of GGCUCGACUUGGAGAAAAGTT against Atg13, the z-score is reported as 0.0439.
For GGUAAAGCCUUUCAGGAAGTT against Tmem80, the z-score was -0.946.
For GGACUCUUUUCUACGUGGATT against Klhl1, the z-score was 2.54 (active).
Work on UGGUCGGCUAGAUGAUGGATT against Wdr34 yielded a z-score of -0.7.
With GACAGCAACGUGAAAUUAGTT against Xlr the z-score was -0.828.
Work on CCAUUCAAUGGUAACUGAATT against Olfr229 yielded a z-score of -0.382.
Work on GGCCCAGAACAGAAAACUCTT against Clec1a yielded a z-score of -0.582.
With GGUGUUCAACUCCACUAUGTT against Nhlrc1 the z-score was 0.511.
For CCAAAGAGCGCAUGGCUCATT against Epn2, the z-score was -0.782.
GGAGUUUGAACAAGAAAUATT against Prss12 gave a z-score of 1.11.
GGAAGGGCAAGUUAUGAAATT against Fgf14 showed a z-score of 0.0843.
With “GCUGGUUGUAGUAAAACAGTT against Resf1” the z-score was -1.29.
In the case of GGUCCAAGAGAAAUGUGUATT against Hacd4, the z-score is reported as -2.55 (active).
GGCUUCCAGUAAUGACAAUTT against Vwc2l showed a z-score of -1.67.
GGCUGAAUCGGCAUUUCCATT against Klhdc3 showed a z-score of -0.184.
Work on CCAAACCUAUUCUGAGAUGTT against Klrg2 yielded a z-score of -0.0403.
For GGGACAGUUUUCGGACUUCTT against S1pr4, the z-score was -0.362.
Work on GCACUUAUGAUGUCCUAUUTT against Sema4b yielded a z-score of 0.606.
For GGCACGAUGGUUCAUCCUUTT against Plek2, the z-score was -2.01 (active).
With GGAGCAUCAUUAUUCUGCATT against Gm527 the z-score was -0.0903.
With CCUGAACUAUAGAUGGAUUTT against Manba the z-score was 3.37 (active).
With CCUUCUAUUCACUUUACCATT against Vmn1r87 the z-score was -0.907.
Work on GGCUUGGUGAGCUACCUACTT against Wdr62 yielded a z-score of -0.839.
UUUAUACUUCCCUGAUUUUTT against Olfr943 gave a z-score of -0.409.
GGCGCACACUUUCACCUAATT against Tmem170 showed a z-score of 0.194.
For GGCUUUAAUGUGUCAGUACTT against Slc25a5, the z-score was -0.228.
With GGUAGUGGCUUGAACAGGUTT against Vmn1r201 the z-score was 0.115.
Sequence GGUACUUUGGAAAGAAGAGTT against Yeats4 has a z-score of -1.27.
Work on GGAGAGAGGAUAAGUCACATT against Jsrp1 yielded a z-score of -1.44.
For GGAUAAUGAUGUGAAAGGCTT against Mrps30, the z-score was 0.984.
Work on GGGAAAAUUCCAGAAUUGUTT against Serpinb9c yielded a z-score of -1.37.
With GAUAUGUGUACACUUCUGCTT against Vmn1r218 the z-score was -2.08 (active).
CCAGAUGACAAUGAGUCAGTT against Ss18 gave a z-score of -0.197.
CCGCGUGUAUAAGUUGGUGTT against Mrpl9 gave a z-score of 1.23.
In the case of GGUCUCAAUAAACUUCAGGTT against Mfap4, the z-score is reported as 0.926.
Sequence CCAAGAUUAACCAUAACACTT against Mrpl50 has a z-score of 0.017.
GGUGAAUGUAUAAGUUAUGTT against Icam1 gave a z-score of 1.
With GUAUCCUUCACAACUGUCUTT against Olfr786 the z-score was -1.66.
For GGUAUUCCUCUAGAUCAGATT against Dysf, the z-score was 0.627.
With GGCACACCUUUUGUUAGUGTT against Ywhag the z-score was -1.94.
With GGUGUGCUCUGUAAAUCAUTT against Trappc2 the z-score was 0.656.
Work on GGAAACUGGAUCAAACCAUTT against Smarcd3 yielded a z-score of -0.707.
GGAGUUUCAGCAGUCGUGATT against Prkrip1 gave a z-score of -0.94.
With “GGUUUGAAAGGAGAAAGAGTT against Col4a6” the z-score was 0.366.
In the case of UAUACCUUAGUGCUGAGGGTT against Olfr736, the z-score is reported as -1.02.
Sequence GGACAUGCUCUAUAAGAAGTT against Pabpc5 has a z-score of -0.642.
With GGAAAUUUUCAAGCUCAAGTT against Gsdmd the z-score was -2.44 (active).
With GGAACUUAGAAGUUUACAATT against Caml the z-score was -0.0418.
In the case of GGUGCUAUUCAUCUGCACGTT against Lonp1, the z-score is reported as -1.09.
GCAUAUAAGAGAAGUGCCUTT against Parl showed a z-score of 0.298.
Sequence GUUUGGCCGAGUUCAUUUCTT against Pigu has a z-score of 0.759.
For GCUGCUAUCCAGAAGGUAUTT against Egr2, the z-score was -2.04 (active).
With CCGUUUUCGCUUUGAGAAATT against Smarcad1 the z-score was 4.47 (active).
With GGCCUACCCAAUUCUUAACTT against Ces1g the z-score was -0.0881.
In the case of GGUGAUCCUUCUUUUUUACTT against Sgo1, the z-score is reported as -2.01 (active).
With CGUGAUGUACAUGCAGGAUTT against Slc48a1 the z-score was 2.83 (active).
Work on GCGUGUUAGGAAAAACUCUTT against Pars2 yielded a z-score of 1.36.
Work on GGUCAGAUACAAUGUAUAUTT against Ap1s3 yielded a z-score of -0.793.
GCUGAAACUAACAUUUGAUTT against Anxa3 showed a z-score of 0.146.
In the case of CGUAUAUCCGGUCAGAAGATT against Cnot4, the z-score is reported as 0.634.
Sequence GGGCAAGAGAGUAGAACUGTT against Ambra1 has a z-score of 0.383.
For GGCCGAAAGAUAAAAACAGTT against Rad51d, the z-score was 0.173.
In the case of GGAUUUUCGAUUCUCUUACTT against Glg1, the z-score is reported as 2.25 (active).
Work on AGUGAAACUAAACUGGAGUTT against 2610318N02Rik yielded a z-score of 1.41.
